Compound activity as filed in PubChem.
Insulin prom up: insulin promoter activators in MIN6 cells, imaging, high-content screening, mouse beta cells. z-score at 5 µM. 190,000 tested, 0.3% active. AID 1625, 2009. MIN6 insulin promoter-GFP reporter; stronger effect = higher value;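 active = z-score above 3 at 5 µM with at least 500 cells counted in the well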
L major viab: Leishmania major promastigote growth inhibition, primary screen; Leishmania major promastigotes, resazurin fluorescence viability; inhibition, % at 10 µM; 200,000 tested, 9% active; AID 1063, 2008; in the data active = inhibition above about 50%;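 also: promastigotes grown with compound for 44 hours at 28 °C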
WT yeast gro inh: growth inhibition of WT strain, primary screen, mitochondrial fusion inhibitor project, WT and mutant strains, chemical genetic; inhibition, % at 10 µM; 190,000 tested, 2.1% active; mitochondrial fusion phenotypic screen; in the data active = inhibition above about 58%; tested in S. cerevisiae
Insulin prom inh: inhibitors of insulin promoter-driven GFP, primary screen, imaging, TRM-6 cells (human fetal islet line), eGFP reporter, cell count; reporter expression induced with tamoxifen; inhibition, % at 2 µM; 130,000 tested, 0.9% active;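 active = inhibition above the mean plus 3 SD, with well images judged a real hit on visual review, cut at about 60% in these data, passing the limit was not always enough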
KCC2 mod: KCC2 cotransporter modulators, thallium flux, primary screen, cell-based, HEK293 KCC2, FluoZin-2 fluorescence, MLSMR; 190,000 tested, 2.2% active; KCC2 cells, thallium flux FluoZin-2 fluorescence; Solute carrier family 12 member 5 (Homo sapiens), Q9H2X9; B-score of Tl+ flux slope (higher = more flux/activation; lower = inhibition) at 10 µM;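 active = thallium flux slope and its plate-corrected score both differing from the plate sample mean at a set confidence after two filtering rounds, in either direction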;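 also: slope of fluorescence scaled to starting intensity during 10 to 20 s after thallium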
Target sequence (Q9H2X9 whole entry, looked up): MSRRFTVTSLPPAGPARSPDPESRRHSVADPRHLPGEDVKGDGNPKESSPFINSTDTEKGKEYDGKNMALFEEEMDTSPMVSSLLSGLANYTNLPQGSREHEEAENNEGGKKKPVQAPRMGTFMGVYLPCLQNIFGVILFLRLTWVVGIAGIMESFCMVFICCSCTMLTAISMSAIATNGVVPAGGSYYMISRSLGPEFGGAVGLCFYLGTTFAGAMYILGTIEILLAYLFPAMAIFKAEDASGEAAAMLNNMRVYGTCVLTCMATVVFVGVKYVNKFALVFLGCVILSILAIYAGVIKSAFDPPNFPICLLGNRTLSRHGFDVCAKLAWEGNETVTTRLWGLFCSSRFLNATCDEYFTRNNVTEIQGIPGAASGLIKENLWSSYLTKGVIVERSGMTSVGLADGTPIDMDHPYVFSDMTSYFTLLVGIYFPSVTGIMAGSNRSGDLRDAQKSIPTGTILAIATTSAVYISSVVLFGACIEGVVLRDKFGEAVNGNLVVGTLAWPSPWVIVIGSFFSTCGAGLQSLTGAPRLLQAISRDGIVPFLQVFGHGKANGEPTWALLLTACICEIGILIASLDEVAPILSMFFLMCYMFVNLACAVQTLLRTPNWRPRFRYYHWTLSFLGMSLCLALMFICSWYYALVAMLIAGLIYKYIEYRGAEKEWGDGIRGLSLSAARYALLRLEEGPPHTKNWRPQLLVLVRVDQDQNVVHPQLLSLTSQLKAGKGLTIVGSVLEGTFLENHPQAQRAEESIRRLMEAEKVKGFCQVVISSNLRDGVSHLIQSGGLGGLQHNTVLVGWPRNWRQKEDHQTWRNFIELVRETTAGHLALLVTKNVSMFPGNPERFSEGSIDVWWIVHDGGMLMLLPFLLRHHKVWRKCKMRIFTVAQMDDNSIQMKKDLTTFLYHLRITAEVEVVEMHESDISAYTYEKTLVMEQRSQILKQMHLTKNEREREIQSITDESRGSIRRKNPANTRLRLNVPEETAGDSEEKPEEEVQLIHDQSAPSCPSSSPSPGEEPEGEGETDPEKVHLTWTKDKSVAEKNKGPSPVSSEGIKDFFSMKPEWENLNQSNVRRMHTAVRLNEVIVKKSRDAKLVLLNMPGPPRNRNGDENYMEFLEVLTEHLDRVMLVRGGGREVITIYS
ROMK mod: ROMK potassium channel modulators, primary screen, cell-based, thallium flux, MLSMR library; ATP-sensitive inward rectifier potassium channel 1 (Homo sapiens), P48048; Tet-inducible ROMK, thallium flux fluorescence; actives lie on both sides; B-score at 10 µM; 130,000 tested, 2% active;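 active = signal ratio slope over the read window, or its plate-corrected B-score, at least 3 SD from the plate mean, either direction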;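 also: B-score of the F/F0 ratio slope over 7 to 12 s after thallium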
* marks the source's active call; other numbers are inactive results; i = inactive; ? = inconclusive; . = no result shown. A selection: hits, their analogues and other compounds. The true share with any hit is near 12%.

SMILES	Insulin prom up	L major viab	WT yeast gro inh	Insulin prom inh	KCC2 mod	ROMK mod
c1cc(CNC2=NCCCCC2)ccn1	.	-4	13	?	0.46	.
CCc1cc[n+](C2=C([O-])c3ccccc3C(=O)/C2=N\S(=O)(=O)c2cccs2)cc1	-0.94	99*	19	-22	0.56	-0.58
COc1ccccc1N1CCN(C(c2cc3cc(C)ccc3[nH]c2=O)c2nnnn2C2CCCC2)CC1 (stereo not given)	-0.92	54*	2	.	0.82	.
Cn1c(=O)c(Nc2ccc(O)cc2)c2c3c(cccc31)C(=O)c1ccccc1-2	-2	24	30	19	-2.5	-2.2
Cc1c(-c2ccccc2)[n+](=O)c(-c2ccco2)c(C)n1[O-]	0.15	-1	-23	45	.	.
Fc1ccc(Nc2nc(-c3ccncc3)nc3ccccc23)cc1F	-1	81*	5	.	0.35	.
O=C(C1=NN(c2ccccc2)C2C(=O)N(c3cccc(Cl)c3)C(=O)C12)c1ccccc1 (stereo not given)	3.2*	-10	21	-18	i	-0.15
O=C(Nc1nc(-c2ccc3ccccc3c2)cs1)C1CCN(S(=O)(=O)c2cccs2)CC1	-0.53	91*	-13	-14	0.74	1.1
CN(C)C(=O)CSc1nc(SCC(=O)N(C)C)n(-c2ccccc2)n1	0.22	1	17	-56	.	-0.062
O=C(Nc1nc(-c2ccc(S(=O)(=O)N3CCCC3)cc2)cs1)c1cccs1	-0.95	100*	7	-191	1.1	-0.83
Cc1nn(-c2ccc(Cl)cc2)c(=O)c2ccccc12	1.1	-3	8	.	-0.97	-0.76
CCOC(=O)C1CCCN(C2CC(=O)N(c3cccc(C(F)(F)F)c3)C2=O)C1 (stereo not given)	-0.94	3	1	5	1.3	0.095
OC(COc1c(F)cc(Br)cc1F)CN1CCN(c2ccc(F)cc2)CC1 (stereo not given)	-2	87*	42	10	-1	.
N#Cc1ccc(NC(=O)Nc2ccc(Cl)cc2)cc1	-0.89	28	63*	.	-1	.
COCC(C)NC(=O)c1cc(-c2cccc(OC)c2)on1 (stereo not given)	-0.46	-8	97*	.	.	0.58
Cc1ccc(NC(=O)Nc2nc(-c3ccc(C)s3)cs2)cc1	0.05	21	14	.	0.77	1.5
O=C(CN1CCC(c2nc3ccccc3s2)CC1)N1CCCCC1	-0.33	-4	-6	.	-2.1	-1.5
CCC1CCCN1Cn1cnc2c([nH]c3ccc(OC)cc32)c1=O (stereo not given)	-0.04	66*	-6	9	.	.
O=C(c1ccccc1O)N1N=C(c2ccccc2)CC1(O)C(F)(F)F (stereo not given)	-0.34	4	36	.	-0.95	-0.026
CCOC(=O)c1c(NC(=O)C2COc3ccccc3O2)sc(C)c1C (stereo not given)	-1.1	10	46	-19	1.5	0.28
C(=N\Nc1nc(Nc2ccccc2)nc(N2CCCCC2)n1)/c1ccco1	-1.3	36	69*	.	.	.
O=C(NCCN1CCc2ccccc2C1)C1CCN(S(=O)(=O)N2CCCCC2)CC1	-0.46	81*	-18	.	.	0.88
COc1ccc(Cn2c(=O)c3cccnc3n(Cc3ccc([N+](=O)[O-])cc3)c2=O)cc1	.	18	9	.	-0.51	2.8*
COC(=O)c1cc(C(=O)Nc2ccc(S(=O)(=O)NC(C)(C)C)cc2)cc([N+](=O)[O-])c1	0.33	99*	4	36	-1.1	1.1
Cc1c(C(=O)OCC(C)(C)CN(C)C)oc2ccccc12	.	-4	6	12	-0.66	-0.79
SMILES	Insulin prom up	L major viab	WT yeast gro inh	Insulin prom inh	KCC2 mod	ROMK mod
O=C(NC(=S)N(Cc1ccccc1)Cc1ccccc1)c1ccccc1F	-0.75	1	4	31	65*	.
O=C(NNC(=O)c1cccc2ccccc12)c1ccc(-c2ccccc2)cc1	0.61	-6	6	?	0.052	0.54
Cn1cc(CN2CCCCC2CO)c(-c2ccc(Oc3ccccc3)cc2)n1 (stereo not given)	-2	63*	8	.	0.061	-0.69
Cc1nn(C)cc1CNC(=O)C1C2CCC(O2)C1C(=O)O (stereo not given)	0.31	-4	-7	.	1.4	-0.055
Cc1nc(C)c(/C(O)=C/c2nc3ccccc3oc2=O)s1	-0.57	76*	42	-7	1.9	0.59
Cc1cccc(Cn2cnc3ccccc32)c1	-0.55	20	8	47	-0.42	.
O=C(Cc1ccccc1)Nc1ccc(NC(=O)c2cccs2)cc1	0.61	-6	8	-33	0.21	-0.16
COc1ccc2cc3cc(C(=O)Nc4cc(OC)c(OC)c(OC)c4)oc3nc2c1	-1.6	5	-11	41	.	-0.0021
O/N=C/c1cc(Cl)ccc1OCc1cccc2ccccc12	-0.33	3	97*	27	0.12	.
C=CCn1c(C)cc(C(=O)COc2ccc(C)nc2[N+](=O)[O-])c1C	-0.1	0	-7	50	-1.1	.
CCSC1=NCCN1S(=O)(=O)c1ccccc1	-0.09	8	-8	57	0.71	-0.62
Fc1ccccc1CNc1ccc(Cl)c(Cl)c1	0.08	1	-2	.	-0.51	.
COc1cccc(C(=O)Nc2cc(S(=O)(=O)N3CCCCC3)ccc2OC)c1	0.27	14	17	36	-0.79	-0.42
CC1CCN(c2ccc(C(=O)NCc3ccco3)cc2[N+](=O)[O-])CC1	0.61	50*	44	18	-2.3	-0.95
COC(=O)c1ccc(COc2ccccc2/C=C(\C#N)C(=O)Nc2c(C)cc(C)cc2C)cc1	0.27	100*	8	.	1.1	.
CN(C)C(=O)/C(=C\c1ccc(-c2cccc([N+](=O)[O-])c2)o1)NC(=O)c1ccccc1	0	13	2	11	-2.2	0.044
N#CC1=C2SCC(O)(c3ccccc3)N2C(=O)CC1c1ccccc1 (stereo not given)	-0.89	92*	22	.	-0.27	1
O=C1c2ccccc2CCC12N=NCC2c1ccc(Br)cc1 (stereo not given)	0.09	-7	68*	18	-0.37	-0.33
Cc1nccn1S(=O)(=O)c1ccc(Br)cc1Br	0.74	86*	-39	.	.	.
O=C(CSc1nnc(COc2cccc3cccnc23)o1)N1CCCC1	-0.32	-4	-6	.	0.015	0.25
Cc1ccc(Nc2c([N+](=O)[O-])ccc3c2=NC2(CCCCC2)N=3)cc1	-0.14	51*	13	.	-0.13	-0.1
O=C(NCc1cn(-c2ccccc2)nc1-c1ccccc1)c1ccc([N+](=O)[O-])cc1	-0.51	13	21	-68	0.27	.
CCNC(=O)OCC(CC)NC(=O)OCC(C)C (stereo not given)	-0.39	-2	-18	-86	0.38	.
COc1cc2c(cc1OC)C(C)N(C(=O)c1cc3c(s1)-c1ccccc1OC3)CC2 (stereo not given)	1.2	8	51	17	-0.77	0.59
